Data from PubChem BioAssay (NCI).
Compounds without any hit were thinned out: in the full panel of roughly 79,000, 15% have a hit. Rule as the data show it: active = growth inhibition above about 70%; inactive = the rest. Where a SMILES comes first, the peptide text is derived from it. The star is where a group is joined. Boc = CC(C)(C)OC(=O)*; OcHex = C1CCC(O*)CC1

Legend:
[1] = NCI Yeast Anticancer Drug Screen. Data for the rad50 strain (AID 155);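 also: 0% = growth of vehicle-only cultures of the same strain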; conditions: S. cerevisiae rad50 strain growth inhibition; at 50.0 µM; active compounds read high
Summary of the method: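 A DNA repair-deficient yeast mutant serves as the test organism; compound-induced growth inhibition is calculated against vehicle-treated cells.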

[2] = NCI Yeast Anticancer Drug Screen. Data for the mec2-1 strain (AID 157); conditions: S. cerevisiae mec2-1 strain, at 50.0 µM, active compounds read high
Summary of the method: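 Compounds were applied to mec2-1 yeast cells. Their growth was then compared with that of vehicle-treated cultures to give growth inhibition.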

[3] = NCI Yeast Anticancer Drug Screen. Data for the sgs1 mgt1 strain (AID 161);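 also: 0% = growth of cultures given vehicle only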; conditions: S. cerevisiae sgs1 mgt1 strain, at 50.0 µM, active compounds read high
Summary of the method: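 This yeast growth screen uses a strain with defined DNA-repair lesions; compound-treated growth is compared with vehicle-treated growth.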

[4] = NCI Yeast Anticancer Drug Screen. Data for the cln2 rad14 strain (AID 165);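 also: 0% = growth equal to vehicle treated cultures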; conditions: S. cerevisiae cln2 rad14 strain, at 50.0 µM, active compounds read high
Summary of the method: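 Strain: cln2 rad14 yeast, altered in cell cycle control and DNA damage repair. Read-out: growth inhibition vs vehicle.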

[5] = NCI Yeast Anticancer Drug Screen. Data for the bub3 strain (AID 167); conditions: S. cerevisiae bub3 mutant strain, at 50.0 µM, active compounds read high
Summary of the method: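 Inhibition values come from growth of compound-treated mutant yeast normalised to vehicle-treated controls.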

[6] = NCI Yeast Anticancer Drug Screen. Data for the mlh1 rad18 strain (AID 175); conditions: S. cerevisiae mlh1 rad18 strain growth inhibition; at 50.0 µM; active compounds read high
Summary of the method: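 A repair-deficient yeast strain is exposed to test compound, and growth is scored relative to vehicle-treated controls.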

Measured: growth inhibition

OCCOc1ccc(OCCO)cc1
inactive: [1] -2.1% | [2] -5.65% | [3] -8.95% | [4] -39.7% | [5] 9.9% | [6] -8.45%

COc1ccc(-c2c(C#N)c(N)n(C3OCC(O)C(O)C3O)c(=S)c2C#N)cc1 (stereo unspecified)
inactive: [1] -33.6% | [2] -6.5% | [3] -15.3% | [4] -37.8% | [5] -1.9% | [6] 3.4%

COc1ccc(-c2nc(-c3cc4c(ccc5ccccc54)oc3=O)cs2)cc1
inactive: [1] 24.4% | [2] 18.5% | [3] 1.45% | [4] 15% | [5] 0.9% | [6] -41.5%

COC(=O)CCC1(CCC(=O)OC)CCCCCCC(CCC(=O)OC)(CCC(=O)OC)C(=O)C1=O
inactive: [1] -11.6% | [2] -0.5% | [3] -1.25% | [4] -2.45% | [5] 5.25% | [6] 19.8%

CN(C)C(=O)C1Cc2ccccc2CC1C(=O)N(C)C (stereo unspecified)
inactive: [1] -0.4% | [2] -0.55% | [3] 0.85% | [4] -21.5% | [5] -3.6% | [6] -9.75%

CCN(CC)CCOC(=O)c1ccc(N=Nc2cc(C(=O)O)ccc2O)cc1
inactive: [1] 14.8% | [2] -6.3% | [3] 4.1% | [4] -6.55% | [5] -0.8% | [6] -12.5%

O=C1C=C(C2CCCCC2)C(=O)c2ccccc21
inactive: [1] 17% | [2] 2.6% | [3] 15.4% | [4] 18.3% | [5] 58.5% | [6] 10.3%

CCN(CC)C(=O)CCC1(C)OCCO1
inactive: [1] -4.8% | [2] -12.1% | [3] -25.3% | [4] 56.4% | [5] -13.9% | [6] 6.45%

O=C1CCCCC/C1=C\O
inactive: [1] 2.8% | [2] -12.1% | [3] -10.6% | [4] -11.9% | [5] -23.9% | [6] 5.15%

COc1cccc(/C=C2\C(=O)N(C(=O)Cc3ccccc3)N=C2C)c1
inactive: [1] 4.3% | [2] -30.2% | [3] -34.8% | [4] -0.45% | [5] -14.8% | [6] -24.1%

Ic1ccc(-n2cccc2)cc1
inactive: [1] 8.4% | [2] 5.55% | [3] -1.7% | [4] -3.25% | [5] 13.8% | [6] -18.6%

Cc1cc(N(CCO)CCO)c2ccc3cc4ccccc4cc3c2n1
inactive: [1] 38.5% | [2] 16.6% | [3] 9.35% | [4] 8.3% | [5] 18.3% | [6] 23.9%

Cc1ccccc1NC(=O)C(C)C
inactive: [1] 28.8% | [2] -5.7% | [3] 4.35% | [4] 11.3% | [5] 15.2% | [6] 7.2%

CC1=C(C(=O)Nc2ccc(C)cc2)C(c2cccc([N+](=O)[O-])c2)C(C(=O)Nc2ccc(C)cc2)=C(C)N1
inactive: [1] 14.9% | [2] 24.3% | [3] 22.5% | [4] 13.8% | [5] 41% | [6] 4.35%

COc1cc(C(=O)NC(=S)Nc2csc(-c3ccc(F)cc3)n2)cc(OC)c1OC
inactive: [1] 14.9% | [2] -12.8% | [3] 8.65% | [4] 16.9% | [5] -0.75% | [6] 11.7%

Cc1ncc(C(=O)O)c(CO)c1N
inactive: [1] 7.45% | [2] -15.9% | [3] -14.8% | [4] 13.3% | [5] -18.4% | [6] 4.8%

O=C1c2cccc(S)c2C(=O)c2cccc(S)c21
inactive: [1] -21.5% | [2] -11.3% | [3] -9.75% | [4] 4.7% | [5] 5.35% | [6] -15.5%

O=C1CC(Cc2n[nH]c3c2CCC3)CC(=O)N1
inactive: [1] -8.25% | [2] 2.65% | [3] -10.2% | [4] -16.4% | [5] -10% | [6] -13.2%

O=c1[nH]c(=S)[nH]c2c1CCC2
inactive: [1] 6% | [2] 25.4% | [3] 44.2% | [4] 21.4% | [5] 35.2% | [6] 24.1%

C=CCNC(=O)CCCCCCC/C=C\CCCCCCCC
inactive: [1] 16.6% | [2] -8.5% | [3] -1.45% | [4] -27.6% | [5] -2.85% | [6] 9.4%

Oc1cncc2ccccc12
inactive: [1] 3.35% | [2] 5.2% | [3] 11.2% | [4] -1.35% | [5] 1.6% | [6] -4.85%

O=C1C(=Cc2ccco2)C(=O)C2CCCCC12 (stereo unspecified)
inactive: [1] 6.8% | [2] -9% | [3] -10.8% | [4] 13% | [5] 2.4% | [6] 13.6%

CCSCCOC(=S)Nc1ccccc1
inactive: [1] -6.25% | [2] -8.05% | [3] -4.9% | [4] 0.7% | [5] 4.25% | [6] 7.1%

Fc1ccc(CSc2cnnc(SCc3ccc(F)cc3)c2SCc2ccc(F)cc2)cc1
inactive: [1] -23.2% | [2] 2.75% | [3] -20.2% | [4] -21.9% | [5] -13.9% | [6] -34.7%

CC(=O)[C@H]1CC[C@H]2[C@@H]3CC(=O)C4=CC(=O)CC[C@]4(C)[C@H]3C(=O)C[C@]12C
inactive: [1] 11.3% | [2] -12.2% | [3] 11.2% | [4] -25.6% | [5] 0.45% | [6] -4.9%

CC(=O)NNc1nc(C)c(C(=O)NNC(=O)C(=O)Nc2c(C)cccc2C(C)(C)C)s1
inactive: [1] 26.6% | [2] 20.2% | [3] 13.2% | [4] 32.5% | [5] 24.9% | [6] 20.9%

Cc1cc(Br)ccc1C1=C(O)C(=O)NC1=O
inactive: [1] 5.55% | [2] -10.4% | [3] 10.7% | [4] -32.3% | [5] -1.7% | [6] -5.4%

O=C(N/N=C\c1ccc([N+](=O)[O-])cc1)Nc1ccc2ccccc2c1
inactive: [1] 3.15% | [2] 8.1% | [3] 1.85% | [4] 8.3% | [5] 25.2% | [6] 14.1%

N#C/C(=C/N1C(=O)CC(=O)NC1=S)c1cccc(Cl)c1
inactive: [1] -30.7% | [2] -14.3% | [3] -31.2% | [4] 18.2% | [5] -28.8% | [6] -48.5%

N=C(N)SCC(O)C(O)CSC(=N)N (stereo unspecified)
inactive: [1] 0.3% | [2] 4.4% | [3] -0.95% | [4] -30.1% | [5] -6.45% | [6] -1.5%

Oc1c(Cl)cc(Cl)cc1C=Nc1ccc2c(ccc3c4ccccc4ccc23)c1
inactive: [1] 7.95% | [2] 2.4% | [3] -2.4% | [4] -41.4% | [5] 6.55% | [6] 15.1%

O=C(COc1cccc(Cl)c1)Nc1cccc(S(=O)(=O)O)c1 (tested in a mixture with another compound)
inactive: [1] 5.15% | [2] -7.65% | [3] -12.8% | [4] -16.6% | [5] 2% | [6] 11.2%

COc1cc(C(=O)C(C=O)c2ccccc2)c([N+](=O)[O-])cc1OC (stereo unspecified)
inactive: [1] 14.8% | [2] 21.4% | [3] 21.5% | [4] 25.8% | [5] 43% | [6] 23.1%

CC(C)CC(NC(=O)OC(C)(C)C)C(=O)NC(CCC(=O)OC1CCCCC1)C(N)=O (stereo not drawn) (Boc-Leu-Glu(OcHex)-NH2; configuration not given here)
inactive: [1] -4.8% | [2] -12.4% | [3] -8% | [4] 1.5% | [5] 3.4% | [6] 8.75%

O=S1(=O)CC(N2CCCCC2)C1
inactive: [1] -3.95% | [2] 2.05% | [3] 17.3% | [4] -40.9% | [5] -3% | [6] -13.3%

CCOC(=O)Cc1cccnc1
inactive: [1] -27.6% | [2] -40% | [3] -14.1% | [4] 16.5% | [5] -12.2% | [6] -3.4%

COC(=O)c1cc2c(cc1N=Cc1ccccc1Cl)OCO2
inactive: [1] 0.45% | [2] 4.3% | [3] 12.1% | [4] -1.65% | [5] -0.85% | [6] 6.35%

O=C1CCCc2ccccc21
inactive: [1] -2.35% | [2] -11.3% | [3] -29.9% | [4] -30.3% | [5] -14% | [6] 1%

O=C(O)C(S)c1ccc2ccccc2c1 (stereo unspecified)
inactive: [1] 28.6% | [2] 19.9% | [3] 20.2% | [4] 18.6% | [5] 12.3% | [6] 13.2%

COc1ccc(/C(C#N)=C\c2ccc(N(C)C)cc2)cc1
inactive: [1] -4.8% | [2] -13.1% | [3] 3.1% | [4] -21.2% | [5] 10.2% | [6] -14.3%

O=C(/C=C/c1ccccc1)CCc1c(O)c2ccccc2oc1=O
inactive: [1] 9.05% | [2] -5.3% | [3] 0.45% | [4] 31.1% | [5] 1.85% | [6] 28.8%
